Source: PubChem (several laboratories)
The list is not random: actives were taken first. Their share in the collection is about 21%.
MRP-1 activ = MRP-1 activation | 140,000 compounds, 0.61% hits | viability increase, % at 10 µM | H69AR cells + doxorubicin, viability rescue, CellTiter-Glo;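 active = viability gain under doxorubicin at or above a set limit, the compound median plus 3 SD, cut at about 4.7% in these data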;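 note: MRP-1 overexpressing cells given doxorubicin 25 µM after compound pretreatment; 18-22 h compound pretreatment then 72 h with doxorubicin before readout; 0% = doxorubicin-only wells and 100% = vehicle-treated cells without doxorubicin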
CYP2C19 activ = increases human CYP2C19 enzyme activity; recombinant CYP2C19, luciferin-H EGE luminescence; stronger effect = higher value; 0 = fully inhibited enzyme, 1 = untreated enzyme; P33261; activation factor at 5 µM; 96,000 tested, under 10 active;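 active = activation factor of at least 2 at 5 µM in the primary screen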;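 note: 0 = wells with 2.5 mM tranylcypromine and 1 = vehicle-only wells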
CYP2C9 inhib = inhibitors of human CYP2C9; P11712; CYP2C9 Supersomes, luciferin-H conversion, luminescence; 96,000 compounds, 20% hits; inhibition, % at 5 µM;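 active = blocking of liver enzyme CYP2C9 beyond about 50% at 5 µM, limit read from the data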
Target sequence (P11712 whole entry, looked up): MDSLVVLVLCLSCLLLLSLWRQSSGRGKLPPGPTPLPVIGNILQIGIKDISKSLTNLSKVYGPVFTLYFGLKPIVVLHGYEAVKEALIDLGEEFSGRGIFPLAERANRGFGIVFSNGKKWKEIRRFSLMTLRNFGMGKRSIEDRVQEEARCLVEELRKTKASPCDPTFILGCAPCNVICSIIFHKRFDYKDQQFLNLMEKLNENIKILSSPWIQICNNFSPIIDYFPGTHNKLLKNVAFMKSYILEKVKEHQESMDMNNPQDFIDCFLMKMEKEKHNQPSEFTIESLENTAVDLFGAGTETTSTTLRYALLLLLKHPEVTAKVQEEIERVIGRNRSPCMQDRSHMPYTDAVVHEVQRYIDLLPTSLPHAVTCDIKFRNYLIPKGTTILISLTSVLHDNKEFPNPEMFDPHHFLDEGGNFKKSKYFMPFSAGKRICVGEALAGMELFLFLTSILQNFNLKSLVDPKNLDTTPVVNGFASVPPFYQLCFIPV
MRP resist rev = compounds reversing MRP-mediated drug resistance | H69AR cells + 2 uM doxorubicin, CellTiter-Glo, 72 h | differential viability (reversal), % at 10 µM | 85,000 compounds, 0.04% hits | AID 602;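 active = viability drop by adding the cancer drug above about 55%, with treated viability meeting a 40% cutoff, limit read from the data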;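 note: viability without doxorubicin minus viability with 2 µM doxorubicin for each compound; larger differential means the compound sensitizes cells more to doxorubicin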
CYP2C9 activ = CYP2C9 (human) activation; P11712; recombinant CYP2C9, luciferin-H conversion, luminescence; stronger effect = higher value; factor 1 = untreated enzyme, 0 = blocked; activation factor at 5 µM; 96,000 compounds, 1.4% hits;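 active = activation factor of 2 or more for CYP2C9 at a 5 µM dose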;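 note: 0 = sulfaphenazole-blocked wells and 1 = vehicle-only wells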
CYP2C19 inhib = human CYP2C19 inhibition | P33261 | CYP2C19 Supersomes, luciferin-H EGE luminescence, 30 min | inhibition, % at 5 µM | 96,000 compounds, 21% hits | AID 778;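 active = CYP2C19 inhibition above a set limit at 5 µM in the primary screen, cut at about 50% in these data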;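 note: plate controls were negative control wells for no effect and 2.5 mM tranylcypromine positive control for full effect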
The depositor's hits bear a star; / = no result given.

SMILES	MRP-1 activ	CYP2C19 activ	CYP2C9 inhib	MRP resist rev	CYP2C9 activ	CYP2C19 inhib
COCCn1c(SCC(=O)NCc2ccco2)nc2cccnc21	-2	0.5	-8	-4	1.1	54*
Cc1cc(C)n(CC(O)Cn2c3ccc(Cl)cc3c3cc(Cl)ccc32)c(=O)n1 (stereo unspecified)	1	0.4	95*	16	0.1	58*
CCCCCCCCOC(=O)C1=C(C)Nc2nnnn2C1c1cccs1 (stereo unspecified)	-2	0.2	94*	-9	0.1	76*
CCOC(=O)c1nnn(-c2nonc2N)c1COc1ccc(F)cc1	-1	0.9	81*	2	0.2	14
COc1ccccc1C(=O)N(NC(=O)Oc1ccccc1)C(C)(C)C	-1	/	/	/	/	/
Cc1ccc(C(=O)N(CC(=O)NC2CCCC2)Cc2cccs2)s1	-4	0.3	88*	6	0.1	74*
Cc1cccc(NC(=O)c2cc(S(=O)(=O)c3ccccc3)ccc2Cl)c1	-1	0.2	94*	/	0.1	80*
CC(=O)C(C(C)=O)c1c(Cl)c(O)c(O)c2c(C(=O)c3ccccc3)coc12	-5	0.9	86*	0	0.1	9
Cc1cccc(NC(=O)c2cccc(NS(=O)(=O)c3ccc(Cl)cc3)c2)c1	0	0	97*	/	0	99*
COc1ccc(OCc2nc3ccccc3[nH]2)cc1	1	0.5	24	13	0.8	49
O=C(OCC(=O)c1ccc[nH]1)c1ccc(S(=O)(=O)N2CCCCCC2)cc1	-3	1	28	1	0.7	4
COc1ccc(-n2c(C)nn(C)c2=O)c(OC)c1	-3	0.6	6	/	0.9	37
CC(=O)N(c1ccccc1)c1nc(C)cc(C)c1C#N	-2	/	/	-5	/	/
Cn1c(=O)c2c(ncn2Cc2cccc(Cl)c2)n(C)c1=O	0	0.5	13	8	0.9	47
COc1cccc(C2C(C#N)=C(N)Oc3cc(C)oc(=O)c32)c1OC (stereo unspecified)	-1	0.6	74*	-4	0.3	44
O=C(COC(=O)CCC(=O)Nc1nccs1)NCc1ccco1	-1	1	-1	2	1	2
c1csc(CSc2nc3ccccc3s2)c1	-2	0.6	9	-5	0.9	45
COc1ccc(C2=CC(c3c(C)nn(-c4ccccc4)c3Cl)n3nnnc3N2)cc1OC (stereo unspecified)	-4	0.1	93*	-5	0.1	91*
Clc1cccc(-c2cc3nc4c(c(N5CCN(c6cnccn6)CC5)n3n2)CCCC4)c1	4	/	/	-12	/	/
COc1cc(OC)cc(C(=O)Nc2ncc3c(n2)CC(C)CC3=O)c1 (stereo unspecified)	/	1	-11	-2	1.1	2
CCOC(=O)c1sc2ncnc(NCc3ccco3)c2c1C	-5	0.6	38	-8	0.6	41
CCSc1nc(-c2cccnc2)ccc1C#N	-4	/	/	/	/	/
O=C(CSc1nc2ccccc2[nH]1)c1ccc(Cl)s1	0	0	92*	17	0.1	98*
O=C(c1cn(CC(=O)N2CCCCC2)c2ccccc12)C1CC1	-2	0.5	-16	-7	1.2	52*
Cc1ccc(C(=O)Nc2ccc(Cc3ccncc3)cc2)cc1[N+](=O)[O-]	2	0.1	90*	/	0.1	91*
SMILES	MRP-1 activ	CYP2C19 activ	CYP2C9 inhib	MRP resist rev	CYP2C9 activ	CYP2C19 inhib
Cc1ccc(S(=O)(=O)NC(CC(=O)NCc2ccco2)c2ccco2)cc1 (stereo unspecified)	-2	0.5	-31	12	1.3	48
COc1ccc(/C=N\NC(=O)COc2ccc(C(C)(C)C)cc2)cc1Cn1nc(C)cc1C	-1	0.5	95*	/	0.1	53*
CCOc1ccccc1NC(=O)Cc1ccccc1OC	-4	0.4	-120	-19	2.2*	58*
CC(NC(=O)Nc1ccccc1)C(c1cccs1)N1CCOCC1 (stereo unspecified)	-3	/	/	3	/	/
CC(C)C(=O)Nc1cc(=O)[nH]c2ncnn12	-1	1	-4	-1	1	-2
CN(CC(=O)NC1CCCc2ccccc21)S(=O)(=O)c1cccs1 (stereo unspecified)	-3	/	/	/	/	/
CCC(=O)Nc1ccccc1C(=O)OCC(=O)c1cccc2ccccc12	-2	0.9	73*	/	0.3	11
O=[N+]([O-])c1cc(-n2cnnn2)ccc1N1CCC(Cc2ccccc2)CC1	-1	0.6	62*	/	0.4	42
O=C(Nc1cc2c(cc1Cl)OCCCO2)c1ccccc1	0	0.9	-46	/	1.5	5
CCOC(=O)c1[nH]c(C)c(C(=O)N2CCN(c3ccc(F)cc3)CC2)c1C	0	0.2	77*	2	0.2	79*
COC(=O)c1c(NC(=O)CC2SCC(C(=O)OC)NC2=O)sc2c1CCCC2 (stereo unspecified)	-1	0.3	-124	1	2.2*	69*
Cc1cc(C(=O)NC2CCCc3ccccc32)no1 (stereo unspecified)	-1	0.6	13	17	0.9	41
Cc1ccc(S(=O)(=O)N2CCN(CC(=O)N/N=C/C=C/c3ccccc3)CC2)cc1	5	/	/	/	/	/
COc1ccccc1-n1nc(C(=O)O)c2ccccc2c1=O	-1	1	-8	7	1.1	-3
CCN(CC)S(=O)(=O)c1ccc(N2CCN(c3cccc(OC)c3)CC2)c([N+](=O)[O-])c1	-1	/	/	/	/	/
CCc1ccc(CCC(=O)Nc2ccccc2C(=O)O)o1	-1	0.9	52*	13	0.5	13
CN1CCN(c2oc(COc3ccc(-c4ccccc4)cc3)nc2C#N)CC1	-4	0.4	20	5	0.8	55*
O=C(NC(=S)Nc1nc2c(s1)CSc1ccccc1-2)c1ccccc1	-3	0.9	29	0	0.7	12
Cc1ccc(COc2cccc3c2CCN(Cc2ccc(F)cc2)C3=O)cc1	5.0*	/	/	/	/	/
CCOc1ccc(-n2c(SCc3nc(-c4ccc(C)cc4)no3)nnc2-c2ccncc2)cc1	-1	0.2	80*	2	0.2	80*
Cc1noc(C)c1CSc1ccc2ccccc2n1	0	/	/	2	/	/
Clc1ccc(-c2nnn(Cc3nc4ccccc4s3)n2)cc1	-2	1.1	-26	15	1.3	-5
O=C(COc1ccc2ccccc2c1Br)Nn1cnnc1	0	0	85*	7	0.2	98*
